Results reported in publication PMC12820563, “FoxP3 forms a head-to-head dimer in vivo and stabilizes its multimerization on adjacent microsatellites”.
In all, about 16,000 sequences were measured (“rpm ratio (pull-down/input)”: median about 0.94, highest 2% from about 1.7 on). For the sample, the highest values were picked, then their nearest neighbours and some sequences at random.

The sequences below were run against T1, MBP-FoxP1dN (Mus musculus, UniProt P58462 326-579) (assay: PD-seq (MBP pull-down with sequencing); 20 mM Tris-HCl pH 7.5, 100 mM NaCl, 1.5 mM MgCl2, 0.4 uM protein, 0.1 uM dsDNA library, 30 min, room temperature, amylose pull-down; high values mean tight binding). Conditions: protein: recombinant; tags: His6-MBP; chain copies: 2; dsDNA, one strand shown.
T1 sequence: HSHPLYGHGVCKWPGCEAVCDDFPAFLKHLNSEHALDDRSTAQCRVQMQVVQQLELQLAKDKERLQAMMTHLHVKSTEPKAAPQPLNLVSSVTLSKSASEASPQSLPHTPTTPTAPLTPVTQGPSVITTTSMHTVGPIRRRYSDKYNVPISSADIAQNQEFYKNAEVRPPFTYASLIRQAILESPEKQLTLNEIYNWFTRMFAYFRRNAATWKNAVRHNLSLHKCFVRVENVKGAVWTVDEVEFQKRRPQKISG
Outline: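 Binding is the reads-per-million enrichment of pull-down relative to input, pooled across replicates. For this, 0.4 µM His6-MBP-tagged mouse FoxP3 or FoxP1 fragment lacking the N-terminus, made in E. coli, was incubated with 0.1 µM Klenow-filled double-stranded degenerate DNA library for 30 min at room temperature in Tris pH 7.5 buffer with NaCl and MgCl2. Complexes bound to amylose resin were washed three times before proteinase K released the DNA for PCR barcoding and Illumina sequencing.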

Sequence	binding signal
GATGATTGTTCTCCCAGCTGATGAATTGTGTAATTCGAGTAAACAAATTTTCCTAATCTTTCTGTTCAAGCGCCATCTAC	1.32 RPM ratio (pull-down/input)
GATGATTGTTCTCCCAGCTGATGAATTAGGTTCATCGAGTAAACAAATTTTCCTAATCTTTCTGTTCAAGCGCCATCTAC	0.921 RPM ratio (pull-down/input)
GATGATTGTTCTCCCAGCTGATGAATTTGTTTGTTCGAGTAAACAAATTTTCCTAATCTTTCTGTTCAAGCGCCATCTAC	2.73 RPM ratio (pull-down/input)
GATGATTGTTCTCCCAGCTGATGAATTAGTCTGGTCGAGTAAACAAATTTTCCTAATCTTTCTGTTCAAGCGCCATCTAC	0.822 RPM ratio (pull-down/input)
GATGATTGTTCTCCCAGCTGATGAATTTGCTTACTCGAGTAAACAAATTTTCCTAATCTTTCTGTTCAAGCGCCATCTAC	1.69 RPM ratio (pull-down/input)
GATGATTGTTCTCCCAGCTGATGAATTCGGGATTTCGAGTAAACAAATTTTCCTAATCTTTCTGTTCAAGCGCCATCTAC	0.851 RPM ratio (pull-down/input)
GATGATTGTTCTCCCAGCTGATGAATTTCGCATTTCGAGTAAACAAATTTTCCTAATCTTTCTGTTCAAGCGCCATCTAC	1.28 RPM ratio (pull-down/input)
GATGATTGTTCTCCCAGCTGATGAATTGACTAAGTCGAGTAAACAAATTTTCCTAATCTTTCTGTTCAAGCGCCATCTAC	1.03 RPM ratio (pull-down/input)
GATGATTGTTCTCCCAGCTGATGAATTCTTAGTATCGAGTAAACAAATTTTCCTAATCTTTCTGTTCAAGCGCCATCTAC	0.963 RPM ratio (pull-down/input)
GATGATTGTTCTCCCAGCTGATGAATTTTATGAATCGAGTAAACAAATTTTCCTAATCTTTCTGTTCAAGCGCCATCTAC	0.942 RPM ratio (pull-down/input)
GATGATTGTTCTCCCAGCTGATGAATTAATTGAGTCGAGTAAACAAATTTTCCTAATCTTTCTGTTCAAGCGCCATCTAC	0.932 RPM ratio (pull-down/input)
GATGATTGTTCTCCCAGCTGATGAATTGTATTATTCGAGTAAACAAATTTTCCTAATCTTTCTGTTCAAGCGCCATCTAC	1.67 RPM ratio (pull-down/input)
GATGATTGTTCTCCCAGCTGATGAATTTGGTGTATCGAGTAAACAAATTTTCCTAATCTTTCTGTTCAAGCGCCATCTAC	1.17 RPM ratio (pull-down/input)
GATGATTGTTCTCCCAGCTGATGAATTTTGGATGTCGAGTAAACAAATTTTCCTAATCTTTCTGTTCAAGCGCCATCTAC	0.849 RPM ratio (pull-down/input)
GATGATTGTTCTCCCAGCTGATGAATTTCCAATATCGAGTAAACAAATTTTCCTAATCTTTCTGTTCAAGCGCCATCTAC	1.02 RPM ratio (pull-down/input)
GATGATTGTTCTCCCAGCTGATGAATTCCCGATGTCGAGTAAACAAATTTTCCTAATCTTTCTGTTCAAGCGCCATCTAC	0.877 RPM ratio (pull-down/input)

Sequence	binding signal
GATGATTGTTCTCCCAGCTGATGAATTATACTGCTCGAGTAAACAAATTTTCCTAATCTTTCTGTTCAAGCGCCATCTAC	0.951 RPM ratio (pull-down/input)
GATGATTGTTCTCCCAGCTGATGAATTAAGGCGATCGAGTAAACAAATTTTCCTAATCTTTCTGTTCAAGCGCCATCTAC	0.912 RPM ratio (pull-down/input)
GATGATTGTTCTCCCAGCTGATGAATTACTCACATCGAGTAAACAAATTTTCCTAATCTTTCTGTTCAAGCGCCATCTAC	1.28 RPM ratio (pull-down/input)
GATGATTGTTCTCCCAGCTGATGAATTTTTATTATCGAGTAAACAAATTTTCCTAATCTTTCTGTTCAAGCGCCATCTAC	2.02 RPM ratio (pull-down/input)
GATGATTGTTCTCCCAGCTGATGAATTAAAACAATCGAGTAAACAAATTTTCCTAATCTTTCTGTTCAAGCGCCATCTAC	2 RPM ratio (pull-down/input)
GATGATTGTTCTCCCAGCTGATGAATTATATATATCGAGTAAACAAATTTTCCTAATCTTTCTGTTCAAGCGCCATCTAC	1.16 RPM ratio (pull-down/input)
GATGATTGTTCTCCCAGCTGATGAATTCTATTGATCGAGTAAACAAATTTTCCTAATCTTTCTGTTCAAGCGCCATCTAC	2.09 RPM ratio (pull-down/input)
GATGATTGTTCTCCCAGCTGATGAATTAACGCGGTCGAGTAAACAAATTTTCCTAATCTTTCTGTTCAAGCGCCATCTAC	0.904 RPM ratio (pull-down/input)
GATGATTGTTCTCCCAGCTGATGAATTTACCCTCTCGAGTAAACAAATTTTCCTAATCTTTCTGTTCAAGCGCCATCTAC	1.06 RPM ratio (pull-down/input)
GATGATTGTTCTCCCAGCTGATGAATTTATCCCTTCGAGTAAACAAATTTTCCTAATCTTTCTGTTCAAGCGCCATCTAC	1.05 RPM ratio (pull-down/input)
GATGATTGTTCTCCCAGCTGATGAATTGGACGTGTCGAGTAAACAAATTTTCCTAATCTTTCTGTTCAAGCGCCATCTAC	0.855 RPM ratio (pull-down/input)
GATGATTGTTCTCCCAGCTGATGAATTTCTGTATTCGAGTAAACAAATTTTCCTAATCTTTCTGTTCAAGCGCCATCTAC	1.3 RPM ratio (pull-down/input)
GATGATTGTTCTCCCAGCTGATGAATTATCAAAATCGAGTAAACAAATTTTCCTAATCTTTCTGTTCAAGCGCCATCTAC	1.22 RPM ratio (pull-down/input)
GATGATTGTTCTCCCAGCTGATGAATTTTTTAGGTCGAGTAAACAAATTTTCCTAATCTTTCTGTTCAAGCGCCATCTAC	0.925 RPM ratio (pull-down/input)
GATGATTGTTCTCCCAGCTGATGAATTCCTGTGTTCGAGTAAACAAATTTTCCTAATCTTTCTGTTCAAGCGCCATCTAC	1.26 RPM ratio (pull-down/input)
GATGATTGTTCTCCCAGCTGATGAATTATGTATCTCGAGTAAACAAATTTTCCTAATCTTTCTGTTCAAGCGCCATCTAC	1.45 RPM ratio (pull-down/input)
